Bioassay records from PubChem.
AmpC detergent = inhibitors of E. coli AmpC beta-lactamase with detergent; P00811; AmpC hydrolysis of nitrocefin, absorbance 480 nm, 0.01% Triton; Potency, µM (series often up to 114 µM), without a hit: at the highest dose activity change, negative = inhibition, hits mostly inhibitors; 0.041% of 370,000 active; AID 485294;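 also: potency is read from the fitted curve at half-maximal effect; 0% = no-compound wells and -100% = no-enzyme wells; nearly all actives have a fitted effect of over 25% in size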
Target sequence (P00811 whole entry, looked up): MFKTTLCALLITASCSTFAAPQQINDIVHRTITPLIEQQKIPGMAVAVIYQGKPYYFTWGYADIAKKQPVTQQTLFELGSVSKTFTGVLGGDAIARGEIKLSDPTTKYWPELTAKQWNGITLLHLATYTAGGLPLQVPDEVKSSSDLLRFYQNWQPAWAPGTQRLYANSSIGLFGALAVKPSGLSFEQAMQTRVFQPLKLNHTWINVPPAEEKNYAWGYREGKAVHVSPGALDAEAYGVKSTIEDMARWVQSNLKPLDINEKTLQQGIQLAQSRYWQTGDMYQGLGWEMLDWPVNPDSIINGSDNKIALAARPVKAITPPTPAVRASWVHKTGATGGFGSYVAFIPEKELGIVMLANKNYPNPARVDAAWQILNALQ
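AmpC (5.3 nM in the dispensed reagent) in 20 mM phosphate pH 7.0 with 0.01% (detergent screen) or 0.0001% Triton X-100 was preincubated with compounds for 15 min at room temperature. Nitrocefin was then added from an 800 uM solution, and hydrolysis was followed at 480 nm.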
SARS PLpro yeast = inhibitors of SARS-CoV papain-like protease in yeast; Potency, µM (highest dose often 32.9 µM), inactives show top-dose activity, positive = growth rescue, hits mostly activators; 0.19% of 330,000 active; AID 485353; S. cerevisiae expressing SARS-CoV PLpro, growth rescue; calls by dose curve; also: potency is read from the fitted curve at half-maximal effect; 0% is about no effect; nearly all actives have a fitted effect of over 55% in size
CHX counter = affects cycloheximide protein synthesis inhibition readout, counter-screen. cell reporter, cycloheximide protein synthesis inhibition counterscreen. max response, %. 12% of 300,000 active. AID 2314; in the data active = max response mostly above about 13%, no sharp cut-off; inactive = mostly below about 14%; also: read at 38.3 µM for the half of the compounds with a filed dose; 0% is about no effect
AMA1 RON2 block = disrupts binding of P. falciparum AMA1 to RON2; Potency, µM (titrated, usually from 58.2 µM), for inactives: top-dose activity change, negative = inhibition, most hits filed as inhibitors; 0.2% of 360,000 active; AlphaScreen AMA1-biotinylated RON2 peptide binding;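 also: potency is read from the fitted curve at half-maximal effect; 0% = vehicle wells and -100% = peptide control; nearly all actives have a fitted effect of over 45% in size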
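AMA1 (3D7) with his tag at 25 nM final met compounds first, then biotinylated RON2 peptide at 25 nM; detection used donor plus acceptor beads, 10 µg/mL apiece, read by AlphaScreen after 30 min at room temperature.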
AmpC no deterg = AmpC beta-lactamase inhibition without detergent | P00811 | AmpC nitrocefin hydrolysis, absorbance 480 nm, 0.0001% Triton | Potency, µM (series often up to 57.1 µM), for inactives: top-dose activity change, negative = inhibition, actives largely listed as inhibitors | 0.52% of 330,000 active;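 also: potency is read from the fitted curve at half-maximal effect; plate controls were no compound for no effect and no enzyme for full effect; nearly all actives have a fitted effect of over 20% in size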
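20 mM phosphate pH 7.0 + 0.01% (detergent screen) or 0.0001% Triton X-100; 5.3 nM AmpC reagent; cpd preinc 15 min RT; nitrocefin (800 uM stock) to start; A480 q20 s × 4 min; Activity was normalised to no-enzyme and no-compound control wells.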
Shiga inhibitor = Shiga toxin inhibition; inhibition, % at 38.7 µM; Vero cells, Shiga toxin protein synthesis inhibition reporter; 9.2% of 290,000 active; AID 2315; in the data active = inhibition mostly above about 28%, no sharp cut-off; inactive = mostly below about 43%; also: 0% is about no effect
* marks the source's active call; other numbers are inactive results; ? = inconclusive; . = not tested or not shown; + = active, no number. The entries come from a sample that favours hits as a whole. Unless noted, calls follow the shape of the dose curve; as a rule, active = well fitted curve in the direction sought with a large enough effect; inconclusive = small, poorly fitted or top-dose-only effect, or another doubt; inactive = no such curve, though single readings can be large; an effect the other way counts as inactive or inconclusive.

SMILES	AmpC detergent	SARS PLpro yeast	CHX counter	AMA1 RON2 block	AmpC no deterg	Shiga inhibitor
NNC(=O)c1cccc(O)c1	-1%	15%	67*	21%	-17%	58*
COc1ccc(C(=O)NNC(=O)Cc2coc3cc(OC)ccc23)cc1	.	1%	.	30%	-8%	.
COc1ccc(C(=O)CCC(=O)Nc2ccccc2C)cc1	-6%	.	.	.	.	.
CSc1ccccc1NC(=O)Nc1cccc(Cl)c1	-6%	-8%	41*	-2%	-31%	84*
O=C(CN(CC1CCCO1)C(=O)CNS(=O)(=O)c1ccc(F)cc1)NC1CCCC1 (centres undefined)	1%	-3%	-4	2%	-3%	-7
Cc1ccc(Nc2ccc([N+](=O)[O-])nc2[N+](=O)[O-])cc1	1%	-6%	22*	-5%	-15%	-2
Cc1cccc(C2=N[C@@H](Cc3ccccc3)CO2)c1	.	.	49*	.	.	+
O=C(CN(C(=O)c1nsc(Cl)c1Cl)c1ccc(F)cc1)NC1CCCC1	-4%	-3%	3	-3%	-10%	-4
CC(NC(=O)COC(=O)CCc1nc(=O)c2ccccc2n1C)c1ccccc1 (centres undefined)	-8%	7%	10	-1%	-19%	-15
O=C(NN=C1CCCC1)c1ccc(Br)cc1	-4%	-3%	-1	30%	-23%	-2
O=C(Nc1ccc(Cl)cc1)Nc1nnc(CSCc2ccc(Cl)cc2)s1	1%	4%	-6	2%	-28%	-7
CC1(C)CC(=O)C=C(c2ccc(-c3ccc(S(C)(=O)=O)cc3)cc2)C1=O	.	.	.	-12%	.	.
COc1ccc2nc3sc(C(=O)NCc4cccs4)c(N)c3cc2c1	?	4%	51*	.	-19%	83*
O=C(NCc1ccccc1Cl)C1CCN(C(=O)N2CCOc3ccccc32)CC1	-3%	.	.	.	.	.
CCCCN(CC)C(=O)c1ccc(Cl)cc1	-2%	0%	-5	-10%	-4%	-3
O=C1c2cccnc2C(O)N1Cc1cccs1 (centres undefined)	1%	17%	-1	13%	-5%	-29
Cc1cccc(-c2noc(-c3cc4ccccc4oc3=O)n2)c1	-13%	0%	29*	-1%	-3%	85*
O=C(Nc1ccccc1)c1ccc(-c2ccccc2)s1	6%	-1%	39*	8%	-40%	100*
O=C(CNS(=O)(=O)c1ccccc1)N1CCc2ccccc2C1	-4%	.	35*	-4%	2%	.
O=C(N/N=C\c1cn[nH]c1-c1ccccc1)c1cccnc1	0%	-2%	2	29%	-21%	-7
O=C(Cc1cccs1)Nc1nnc(-c2ccncc2)s1	?	-3%	5	-9%	-12%	35
Cc1cccc(C(=O)NCC(=O)N2CCN(S(=O)(=O)c3ccccc3)CC2)c1	-7%	1%	.	2%	0%	.
O=C(Nc1ccc(Nc2ccccc2)cc1)c1ccc(Cl)cc1	.	.	.	-15%	.	.
CC(=O)Nc1sc(N/N=C\c2cccc(Cl)c2)nc1-c1cccs1	2%	14%	19*	-12%	-25%	9
C[C@H]1CN([C@@H](C)CO)C(=O)c2cccc(NC(=O)C3CC3)c2O[C@H]1CN(C)Cc1ccncc1	.	3%	.	-3%	-20%	.
SMILES	AmpC detergent	SARS PLpro yeast	CHX counter	AMA1 RON2 block	AmpC no deterg	Shiga inhibitor
CC(=O)N1CCN(c2ccc(NC(=O)c3ccc([N+](=O)[O-])o3)cc2Cl)CC1	12%	-17%	25*	-7%	126%	50*
CC(C)COCC(O)CCC(=O)NNC(=S)Nc1ccccc1 (centres undefined)	?	0%	-2	26%	-16%	-8
COc1cc(OC)c(C(=O)/C=C/c2ccccc2)c(O)c1O	-1%	-7%	5	-26%	-20%	4
Fc1ccc(-c2ccc(CNCc3ccccn3)o2)cc1	?	0%	25*	21%	-5%	.
COc1ccc(OC)c(-n2cnc3cc(C(=O)NCCCN4CCOCC4)ccc32)c1	4%	5%	-2	-12%	35%	-15
O=C(CCCCCn1c(=S)[nH]c2ccc(Br)cc2c1=O)NCC1CCCO1 (centres undefined)	?	8%	-6	17%	-41%	4
COc1ccc(CC(=O)Nc2cc(-c3cn4cccnc4n3)ccc2C)cc1OC	1%	.	.	.	.	.
CC1(C)Oc2ccc(C(=O)Nc3ccccc3F)cc2N(CC(=O)N2CCOCC2)C1=O	-9%	-1%	12*	6%	2%	48
CN1C(C(=O)NCc2ccco2)CC2Cn3c(nc4cc5ccccc5cc43)C21 (centres undefined)	2%	1%	-5	10%	32%	2
CN(C)c1ccc(/C=N/NC(=O)c2ccnn2C)cc1	2%	-2%	24*	5%	-5%	58*
N#Cc1c(NC(=O)CSc2nc(-c3ccccc3)cc(C(F)(F)F)n2)sc2c1CCC2	-15%	3%	-1	-5%	-27%	-18
Cc1ccc(-c2nc(-c3ccccn3)no2)cc1[N+](=O)[O-]	-5%	1%	37*	4%	15%	55*
CC(=O)n1cc([C@@H]2C=C(C(=O)Nc3ccccc3)O[C@H](OCCCCO)C2)c2ccccc21	-5%	0%	12	7%	148%	24*
Cc1ccc(-n2ncc3c(SCC(N)=O)ncnc32)cc1C	?	3%	48*	10%	-5%	52*
C=CCN(C(=O)c1ccc(Cl)cc1)c1ccccc1C(=O)NCC(=O)O	1%	0%	2	5%	2%	-2
CNc1cccc2c1C(=O)c1ccccc1C2=O	-9%	-22%	16*	4µM*	-23%	33
Cc1ccccc1C(=O)O/N=C(\N)Cc1cccs1	-3%	-15%	88*	13%	-20%	95*
Cc1ccc(Nc2nc(C)cs2)cc1	3%	0%	54*	10%	-22%	125*
O=C(NCCCCc1ccccc1)c1ccc(F)cc1	.	.	.	15%	.	.
CN1CCN(C(=O)C2=C[C@H](c3ccc(C(F)(F)F)cc3)C[C@H](OCc3ccc(CO)cc3)O2)CC1	3%	1%	1	7%	183%	-6
Cc1cccc(NC(=O)c2c(C)cc(=O)oc2C)n1	6%	-3%	8	?	-15%	-15
CCOCC(=O)Nc1nc2ccc(S(C)(=O)=O)cc2s1	1%	2%	33*	4%	-2%	54*
CCOC(=O)C1CCN(C(=O)C(=O)c2cn(CC(=O)N3CCCCCC3)c3ccccc23)CC1	?	1%	-3	0%	121%	8
COc1ccc(NC(=S)N2CCc3ccccc32)cc1OC	0%	8%	40*	0%	14%	90*
CNc1ccc(-c2nc(-c3ccncc3)no2)cc1[N+](=O)[O-]	22%	.	.	.	.	.
